# BAZ2B block = inhibitors of human BAZ2B bromodomain; Q9UIF8; AlphaScreen BAZ2B-H3K14Ac peptide displacement; Potency, µM (highest dose often 114 µM), for the others: top-dose activity change, negative = inhibition, usual class: inhibitors; 360,000 compounds, 4.4% hits; further: potency means the concentration at half of the fitted maximal effect; on the % scale 0 is the no-effect control and ±100 the full control effect; nearly all actives have a fitted effect of over 60% in size
#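 AlphaScreen displacement of biotin-H3(5-23)K14Ac peptide (50 nM final) from BAZ2B (50 nM final) in PBS pH 7.4, 0.01% Tween-20; complex preformed 30 min RT, then compounds (top 110 uM) 30 min RT, beads 20 min dark.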
# JMJD2A Tudor inh = JMJD2A Tudor domain (human) inhibition. 390,000 compounds, 4.4% hits. AlphaScreen JMJD2A-Tudor / H3K4me3 peptide binding. Potency, µM (titrated, usually from 114 µM), inactives show top-dose activity change, negative = inhibition, actives largely listed as inhibitors; further: potency means the concentration at half of the fitted maximal effect; on the % scale 0 is the no-effect control and ±100 the full control effect; nearly all actives have a fitted effect of over 50% in size
# G9a inh = blocks human histone lysine methyltransferase G9a | 350,000 compounds, 8.8% hits | Q96KQ7 | Potency, µM (top dose mostly 102 µM), for inactives: top-dose activity, negative = inhibition, actives largely listed as inhibitors | AID 504332 | G9a H3K9 monomethylation, AlphaScreen, 2 h; further: potency means the concentration at half of the fitted maximal effect; on the % scale 0 is the no-effect control and ±100 the full control effect; nearly all actives have a fitted effect of over 75% in size
#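 G9a (20 nM) preincubated 15 min RT with compounds, then 500 nM biotinylated H3K9 peptide and 20 uM SAM added; 2 h RT reaction. Monomethyl-H3K9 product detected by AlphaScreen with anti-H3K9me1 antibody, streptavidin donor and anti-rabbit IgG acceptor beads.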
# HP1b chromo inh = inhibitors of HP1-beta chromodomain binding to methylated histone tails. 390,000 compounds, 0.56% hits. P83916. AID 540317. Potency, µM (doses to about 114 µM), without a hit: at the top dose activity change, negative = inhibition, actives largely listed as inhibitors. AlphaScreen HP1-beta / biotin-H3K9me3 peptide binding; further: potency means the concentration at half of the fitted maximal effect; nearly all actives have a fitted effect of over 70% in size
#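 HP1-beta protein (50 nM final) preincubated 30 min at room temperature with biotinylated H3(1-18)K9me3 peptide (50 nM) in PBS pH 7.4, 0.01% Tween-20, then compound added for 30 min. AlphaScreen streptavidin donor/nickel chelate acceptor beads (10 ug/mL final), 30 min dark, luminescence read.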
# PI5P4Ka inh = PI5P4K alpha (human) kinase inhibition | P48426 | PI5P4Kalpha enzyme, ADP-Glo luminescence, 60 min; hits give low values | max response, % | 330,000 compounds, 1.2% hits | AID 652105; active means max response of -50% or lower; inconclusive means between -30% and -50%; inactive means -30% or higher; further: value at the top dose of about 77 µM; on the % scale 0 is the no-effect control and ±100 the full control effect
#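 Human PI5P4Kalpha with substrate in 0.038 M HEPES pH 7.4, 0.28 mM EGTA, 0.1% CHAPS, 5% DMSO; reaction started with 5 microM ATP (final), 60 min at room temperature. ADP formed read by ADP-Glo luminescence.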
# PLK1 PBD inh = PLK1 (human) polo-box domain binding inhibition. 360,000 compounds, 2.8% hits. Potency, µM, for the others: max response, negative = inhibition, actives largely listed as inhibitors. P53350. AID 720504. Plk1 PBD binding of FITC phosphopeptide, fluorescence polarization; further: potency means the concentration at half of the fitted maximal effect; series mostly up to about 57 µM; on the % scale 0 is the no-effect control and ±100 the full control effect; nearly all actives have a fitted effect of over 65% in size
# Target sequence (P53350 whole entry, looked up, the tested form may be a part): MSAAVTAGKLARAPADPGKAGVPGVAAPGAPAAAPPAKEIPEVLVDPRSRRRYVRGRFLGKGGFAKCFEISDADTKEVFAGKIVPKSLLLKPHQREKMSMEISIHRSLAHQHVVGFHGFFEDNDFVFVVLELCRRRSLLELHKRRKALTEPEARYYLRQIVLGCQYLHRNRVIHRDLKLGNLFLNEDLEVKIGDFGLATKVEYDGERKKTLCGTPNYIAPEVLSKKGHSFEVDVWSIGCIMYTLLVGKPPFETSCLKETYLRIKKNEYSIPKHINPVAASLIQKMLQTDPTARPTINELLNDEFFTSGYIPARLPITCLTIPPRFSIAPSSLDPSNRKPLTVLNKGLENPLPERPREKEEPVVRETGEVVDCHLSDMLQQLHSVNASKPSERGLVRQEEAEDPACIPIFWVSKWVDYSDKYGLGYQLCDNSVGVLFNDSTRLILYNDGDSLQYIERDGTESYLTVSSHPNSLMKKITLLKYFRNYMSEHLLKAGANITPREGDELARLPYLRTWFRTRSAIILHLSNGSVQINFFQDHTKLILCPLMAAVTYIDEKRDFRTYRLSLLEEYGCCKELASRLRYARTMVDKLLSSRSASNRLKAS
# Starred values were filed as active, the others as inactive; ? = inconclusive; . = not tested or not shown; [ ] = remark or other dose. Rows were chosen to be rich in hits. Some 12% of all compounds tested hit in one or more screens of this group. Unless noted, the call rests on the fitted dose curve; in most records, active means well fitted curve in the direction sought with a large enough effect; inconclusive means small, poorly fitted or top-dose-only effect, or another doubt; inactive means no such curve, though single readings can be large; an effect the other way counts as inactive or inconclusive.
SMILES,BAZ2B block,JMJD2A Tudor inh,G9a inh,HP1b chromo inh,PI5P4Ka inh,PLK1 PBD inh
CC/C(=N\NC(=O)Cc1ccc(Br)cc1)c1cccs1,-15%,-12%,56µM*,57%,4,-7%
O=C(CCC(=O)Nc1nnc(C2CCCCC2)s1)Nc1ccccc1,-5%,-2%,-6%,35%,1,-8%
CC(=O)CCc1ccc(OCCCCN2CCC(Cc3ccccc3)CC2)cc1,50µM*,3.5µM*,10µM*,?,0,-7%
Fc1ccc(C2NCCn3cccc32)cc1 (stereo not drawn),?,-34%,?,17%,-2,-2%
CCN(C(=O)Cn1c(=O)oc2ccccc21)c1cccc(C)c1,-25%,?,-45%,9%,-9,27µM*
CC(C)NC(=O)c1onc(CSc2nc3ccccc3[nH]2)c1C(=O)NC(C)C,-30%,-29%,50µM*,-7%,5,-14%
Cc1ccc2[nH]c3c(c2c1)CN(C(=O)CN1CCN(c2cccc(C)c2C)CC1)CC3,35µM*,56µM*,?,-18%,11,-18%
CN(C)/C=C/c1[nH]c(=O)[nH]c(=O)c1[N+](=O)[O-],-2%,-4%,.,35%,-80*,0%
CCCn1c(SCc2ccc(Cl)cc2)nc2c1c(=O)[nH]c(=O)n2C,-9%,-3%,50µM*,9%,-10,21µM*
COCCn1c(=O)c(-c2ccc(F)cc2)nc2cnc(Oc3ccccc3)nc21,.,.,4%[0.501 µM],.,.,.
Cc1ccc(C(=O)NCc2ccc(N(C)C)cc2)cc1NC(=O)c1nsc2ccccc12,?,?,-53%[59 µM],-17%[57 µM],.,.
O=S(=O)(c1ccccc1)c1nc(-c2ccco2)oc1NCCCN1CCOCC1,-30%,-3%,14µM*,27%,-2,-1%
CCCCOC(=O)/C(C#N)=C\c1ccc(-c2ccc(Cl)cc2)o1,0%,-5%,-8%[59 µM],32%,.,.
COc1ccccc1-n1cc(-c2ccc(Cl)cc2)[nH]c1=O,?,-22%[57.1 µM],56µM*,-9%,7,-17%
COCC(C)n1c(C)cc(C(=O)COc2ccc(N(C)S(=O)(=O)c3ccc(NC(C)=O)cc3)cc2)c1C (stereo not drawn),?,-32%,35µM*,-12%,1,-1%
CC(C)c1ccc(OCC(O)CN2CCN(c3ccc(F)cc3)CC2)cc1 (stereo not drawn),-18%,79µM*,10µM*,10%,.,.
CCc1ccc(CNc2ccc(O)cc2)cc1,40µM*,56µM*,?,-86%,-54*,30µM*
Cc1cccc2c1-c1sc(C(=O)N3CCN(c4ccc(F)cc4)CC3)cc1CO2,0%,1%,15%[59 µM],48%,.,.
CC1=CC(c2ccc(Cl)cc2)n2nc(NS(=O)(=O)c3ccc(C)cc3)nc2N1 (stereo not drawn),-11%,-24%,32µM*,28%,.,?
O=S(=O)(c1ccc(=S)[nH]c1)N1CCCCC1,-3%,-3%,0.79µM*,31%,-1,?
O=C(COC(=O)c1ccccc1C(=O)c1ccccc1)NCc1ccc(F)cc1,-2%,?,-8%[12.7 µM],-10%,-7,24µM*
Cc1cc(C)c(C#N)c(Sc2ccccc2N)n1,-23%,-14%,7.9µM*,42%,4,-13%
Cc1cc(N=Nc2ccc(Cl)cc2)cc(CN2CCOCC2)c1O,10µM*,16µM*,7.9µM*,40µM*,40,-10%
CN(C)c1ccc(C2CNC(c3ccc(Cl)c([N+](=O)[O-])c3)c3[nH]c4ccccc4c32)cc1 (stereo not drawn),10µM*,35µM*,?,?,-1,3%
Cc1ccc(/C=N/Nc2ccc3ccccc3n2)o1,?,?,-46%,-24%,-3,1%
SMILES,BAZ2B block,JMJD2A Tudor inh,G9a inh,HP1b chromo inh,PI5P4Ka inh,PLK1 PBD inh
COc1cccc(CNCCOCCO)c1OC,.,-17%,3%[59 µM],18%,4,-6%
CC(C)(C)n1nnnc1C(c1cccnc1)N1CCN(c2cccc(C(F)(F)F)c2)CC1 (stereo not drawn),?,-34%,?,47%,10,-8%
CC(=O)OC[C@@H]1CN(Cc2ccccc2)C[C@H](n2cnc3c(NC4CCC4)ncnc32)O1,.,.,.,.,-1,3%
CCOc1ccc(-c2cccc(NS(=O)(=O)c3ccc([N+](=O)[O-])cc3)c2)nn1,6%,-34%,19%,-1%,7,-5%
COc1ccc(C(=O)c2ccc(N3CCOCC3)cc2)c(OC)c1,-9%,-17%,25µM*,-2%,-1,-1%
Cc1cccc(C)c1Nc1nnc(SCC(=O)NCc2cccs2)s1,3%,-11%,3%[59 µM],34%,1,-1%
Cc1cc(C)c(OCCOCCn2c(-c3ccc(Cl)cc3)nc3ccccc3c2=O)c(C)c1,19%,31%,3%[59 µM],70%,.,.
CSC1=NCCN1C(=O)c1ccc(S(=O)(=O)N(C)C)cc1,-3%,-22%,18%,7%,3,27µM*
CCCCOC(=O)CSC1=C(C#N)C(c2ccccc2OC)C(C#N)C(=O)N1 (stereo not drawn),?,?,-8%[0.501 µM],23%,4,-13%
Cc1ccc(CCNC(=O)c2cc(-c3ccncc3)nc3ccc(S(=O)(=O)N4CCOCC4)cc23)cc1,-24%,8%,-4%,31%,-2,-5%
COc1ccc(CCC2=NCCN2C(CC(C)C)c2nc3ccccc3[nH]2)cc1 (stereo not drawn),.,.,.,.,-1,-9%
O=C(CCC1N=C2c3ccccc3N=C(SCc3ccc(F)cc3)N2C1=O)NCc1cccs1 (stereo not drawn),-10%,-23%,-1%[59 µM],90%,.,.
COc1ccc(-c2nc(-c3ccccc3)c(-c3ccc(F)cc3)[nH]2)c(OC)c1C,25µM*,?,?,-12%,.,.
COc1cc2nc(N(CCCN(C)C)C(=O)c3ccc(C(=O)c4ccccc4)cc3)sc2cc1OC,?,?,50µM*,?,11,-5%
CCOc1ccc(/C=C2/C(=N)N3OC(C)=CC3=NC2=O)cc1OC,-3%,-18%,-47%,-7%,-19,21µM*
CNCc1ccccc1Sc1ccc(O)c(O)c1,?,79µM*,13µM*,?,?,?
O=C(COC(=O)c1ccccc1Nc1ccccc1)NCc1ccccc1,3%,1%,50µM*,46%,0,-8%
COc1cc2nc(N(CCCN(C)C)C(=O)c3ccc(S(=O)(=O)N4CCc5ccccc5C4)cc3)sc2cc1OC,-37%,-16%,40µM*,3%,6,-3%
COc1cc2nc(Cl)nc(N3CCCCC3)c2cc1OC,-16%,-8%,4%[59 µM],21%,0,-12%
Cc1noc(C)c1-c1ccc2ncnc(NCc3cccs3)c2c1,.,.,14%[0.501 µM],.,.,.
O=C(C[n+]1cccc(C(=O)Nc2ccccc2)c1)c1ccccc1,.,.,.,.,4,-8%

# Screening data: PubChem, National Center for Advancing Translational Sciences (NCATS)
